# According to PubChem BioAssay:
# Unmarked numbers belong to inactive results.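 The calls were made as follows: active = z-score of at least 1.8 in each of two replicates, scored against plate mean and spread of sample wells; inactive = the rest.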
# Assay: viability rescue of complex I mutant cybrids, primary screen, cell-based, galactose medium, ATP luminescence (AID 1645843);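 also: positive z means more ATP and so rescue of galactose-driven cybrid death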
# Settings: complex I mutant cybrid cells, 72 h, active compounds read high
row,SMILES,z-score
1,CC(CC12CC3CC(CC(C3)C1)C2)n1cnc2nccnc2c1=O (stereo unspecified),1.54
2,O=C(C(=O)N1CCCCC1c1nc2ccc(F)cc2[nH]1)c1ccccc1 (stereo unspecified),0.05
3,O=C(Cn1cc(-c2cncnc2)cn1)Nc1ccnn1Cc1ccco1,1.12
4,CCCCc1cn(C2CCN(C(=O)C3CCCCCC3)CC2)nn1,-0.56
5,O=C(Nc1cccnc1)c1csc(Cc2ccccc2)n1,-0.815
6,CCCCCNC(=O)N1CCC2(CC1)Nc1ccccc1N(CC)C2=O,-0.065
7,Cn1ccnc1-c1ccccc1C(=O)N1CCN(Cc2cccc(F)c2)CC1,0.355
8,COc1c(F)cc(C(=O)N2CCNC(=O)C2Cc2ccccc2)cc1F (stereo unspecified),-0.455
9,CCOc1ccc2ccccc2c1-c1nc2c(cnn2CC)[nH]1,-0.255
10,Fc1cccc(-c2ccc(N3CCC(NC4CCNCC4)CC3)cc2)c1,-1.3
11,CCCC(CCC)C(=O)N1CCC(n2cc(C(C)O)nn2)CC1 (stereo unspecified),-0.47
12,CC(=O)c1c(C)cc(C)c(CNC(C)CCCC(C)(C)O)c1C (stereo unspecified),-0.52
13,CC1Cc2cc(C(=O)N3CCC(Cn4cc(C5CC5)nn4)CC3)ccc2O1 (stereo unspecified),-0.53
14,Cc1ccc2c(=O)n(C3CC(C)(C)NC(C)(C)C3)cnc2c1C,-0.535
15,CCCn1cc(-c2ccnc(NC(CC(C)(C)C)c3cccnc3)n2)c(C)n1 (stereo unspecified),1.13
16,COc1cccc(CN2CCN(C(=O)c3cc4cc(OC)ccc4[nH]3)CC2=O)c1,-0.41
